Source: PubChem BioAssay (EPA / NIEHS)
Inconclusive results are not listed. The source made the active and inactive calls. How the source made its calls: active means hit-call score of the fitted dose curve at least 0.9, where 1 is the maximum; inconclusive means response in the unintended direction; inactive means score below 0.9.

target: Glucocorticoid receptor (Homo sapiens) (UniProt P04150); assay: NVS_NR_hGR: NovaScreen (NVS) Nuclear Receptor Binding Assay for human Glucocorticoid Receptor (GR) (AID 2283363)
Method: NVS_NR_hGR is a biochemical, single-readout assay that uses extracted gene-proteins in a cell-free assay. Measurements were taken 16 hours after chemical dosing in a 96-well plate.NVS_NR_hGR is one of one assay component(s) measured or calculated from the NVS_NR_hGR assay. It is designed to make measurements of radioligand binding, a form of binding reporter, as detected with scintillation counting signals by Filter-based radiodetection technology.Data from the assay component NVS_NR_hGR was analyzed into 1 assay endpoint. This assay endpoint, NVS_NR_hGR, was analyzed in the positive analysis fitting direction relative to DMSO as the negative control and baseline of activity. Using a type of binding reporter, loss-of-signal activity can be used to understand changes in the binding as they relate to the gene NR3C1. Furthermore, this assay endpoint can be referred to as a primary readout, because the performed assay has only produced 1 assay endpoint. To generalize the intended target to other relatable targets, this assay endpoint is annotated to the nuclear receptor intended target family, where the subfamily is steroidal.
Binding assays used specific radioligands (tritiated, iodinated) with non-radioactive competitive displacement ligands in agonist or antagonist protocols (as indicated) and various reference compounds and inhibitors to titrate specific binding to receptors and transporters. Most enzyme assays (CYPs, kinases, phosphatases, proteases, HDACs) used recombinant protein and specific substrates (fluorescence mostly, some colorimetric and radioactive) and inhibitors, followed by a biochemical separation of substrate and product. All assays for the biochemical HTS were initially run in duplicate at a single concentration (10 uM for CYP450 assays and 25 uM for all others). […] Each assay was run with positive and negative controls, and concurrent controls on every plate. The follow-up (secondary) screen tested active chemical-pairs in concentration series, as well as a few additional assays not tested in the primary screen, some selected negative inactives, and several cases re-run in the concentration series for confirmatory purposes.

Glucocorticoid receptor (Homo sapiens), sequence (P04150 whole entry, looked up): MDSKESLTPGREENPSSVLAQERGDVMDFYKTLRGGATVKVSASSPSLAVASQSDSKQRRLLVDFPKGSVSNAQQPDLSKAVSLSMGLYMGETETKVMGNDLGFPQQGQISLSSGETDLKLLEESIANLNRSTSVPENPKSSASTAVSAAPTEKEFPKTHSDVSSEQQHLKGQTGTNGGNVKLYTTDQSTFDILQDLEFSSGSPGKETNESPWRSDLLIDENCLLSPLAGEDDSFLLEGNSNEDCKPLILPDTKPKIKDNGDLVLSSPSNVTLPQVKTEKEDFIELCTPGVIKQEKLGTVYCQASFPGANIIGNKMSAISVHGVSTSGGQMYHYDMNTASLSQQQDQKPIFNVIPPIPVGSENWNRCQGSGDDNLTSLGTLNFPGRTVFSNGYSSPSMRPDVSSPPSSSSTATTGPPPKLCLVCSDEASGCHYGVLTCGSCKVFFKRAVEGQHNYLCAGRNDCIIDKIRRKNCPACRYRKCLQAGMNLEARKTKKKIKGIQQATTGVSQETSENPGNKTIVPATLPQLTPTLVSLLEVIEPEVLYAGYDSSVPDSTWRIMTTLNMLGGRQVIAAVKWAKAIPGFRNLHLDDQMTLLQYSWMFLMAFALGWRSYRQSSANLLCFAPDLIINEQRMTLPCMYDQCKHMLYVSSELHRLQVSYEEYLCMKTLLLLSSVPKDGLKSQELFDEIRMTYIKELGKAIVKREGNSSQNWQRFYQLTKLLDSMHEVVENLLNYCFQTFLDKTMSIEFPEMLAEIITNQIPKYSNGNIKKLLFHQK

Row | SMILES | outcome | AC50
1 | CCCCCCCC[N+](C)(CCCCCCCC)CCCCCCCC | inactive | –
2 | CCCCCCCCCCCCCOP(=O)(O)O | – | 10.4 µM (active)
3 | CCN(CCC#N)c1ccc(N=Nc2c(Cl)cc([N+](=O)[O-])cc2Cl)cc1 | – | 25 µM (active)
4 | CCCCCCCCCCCCCCCC[N+](C)(C)CC | – | 2.81 µM (active)
5 | CC(C)c1ccc2c(C(C)C)cc(C(C)C)c(S(=O)(=O)O)c2c1 | – | 10.9 µM (active)
6 | O=C(Nc1ccccc1SSc1ccccc1NC(=O)c1ccccc1)c1ccccc1 | – | 11.3 µM (active)
7 | O=C1CCCC1 | inactive | –
8 | c1ccc2c(c1)ccc1cc3c(ccc4ccccc43)cc12 | inactive | –
9 | O=S(=O)(O)c1ccccc1C=Cc1ccc(-c2ccc(C=Cc3ccccc3S(=O)(=O)O)cc2)cc1 | – | 3.61 µM (active)
10 | C#CC1(O)CC[C@H]2[C@@H]3CCC4=CCCC[C@@H]4[C@H]3CC[C@@]21C (stereo partly specified) | – | 5.07 µM (active)
11 | Oc1ccc(Cl)cc1Cc1cc(Cl)ccc1O | – | 2.65 µM (active)
